MLLE-PAM2 inh = blocks PAM2 peptide binding to the PABP1 MLLE domain; 360,000 tested, 0.36% active; GST-MLLE / FITC-PAM2 fluorescence polarization; AID 588489; P11940; inhibition, % at 20 µM; in the data active means inhibition above about 35%, passing the limit was not always enough;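 further: plate controls were DMSO wells with GST-MLLE for no effect and wells lacking GST-MLLE protein for full effect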
Target sequence (P11940 whole entry, looked up, the tested form may be a part): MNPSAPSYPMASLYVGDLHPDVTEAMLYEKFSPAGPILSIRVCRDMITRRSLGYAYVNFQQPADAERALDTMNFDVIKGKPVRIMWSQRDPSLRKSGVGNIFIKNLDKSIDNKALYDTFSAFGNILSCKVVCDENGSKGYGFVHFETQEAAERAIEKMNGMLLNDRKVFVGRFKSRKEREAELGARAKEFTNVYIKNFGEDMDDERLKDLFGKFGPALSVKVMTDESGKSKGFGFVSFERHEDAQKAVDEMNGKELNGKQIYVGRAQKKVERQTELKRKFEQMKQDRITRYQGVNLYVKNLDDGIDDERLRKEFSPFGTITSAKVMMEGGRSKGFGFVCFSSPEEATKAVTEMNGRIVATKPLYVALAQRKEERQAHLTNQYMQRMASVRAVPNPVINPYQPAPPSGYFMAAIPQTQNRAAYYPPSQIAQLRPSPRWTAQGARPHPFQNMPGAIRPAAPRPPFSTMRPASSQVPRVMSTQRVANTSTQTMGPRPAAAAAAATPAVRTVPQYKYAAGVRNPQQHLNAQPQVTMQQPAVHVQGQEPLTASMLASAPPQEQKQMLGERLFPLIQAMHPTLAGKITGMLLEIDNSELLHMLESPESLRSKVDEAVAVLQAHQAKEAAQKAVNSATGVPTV
eIF4E-4G inh = eIF4E/eIF4G interaction inhibition in translation initiation | P63073+Q04637 | TR-FRET eIF4E-eIF4GI(517-606) binding, 2 h | inhibition, % at 21.7 µM | 220,000 tested, 0.37% active | AID 782;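 active means inhibition above about 30%, limit read from the data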;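 further: 0% = full FRET control wells and 100% = background wells lacking eIF4GI fragment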
PABP FP inh = blocks human PABP binding to poly(A) RNA; P11940; 290,000 tested, 1% active; fluorescence polarization; inhibition, % at 35 µM;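 further: calls also rest on retests at 20 µM and on dose response follow-up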
eIF4H inh = inhibitors of RNA binding by human eIF4H; Q15056; eIF4H fluorescence polarization binding assay; inhibition, % at 35 µM; 290,000 tested, 0.94% active;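 further: calls also rest on retests at 20 µM and on dose response follow-up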
PERK inh = human PERK inhibition, primary cell-based screen. Q9NZJ5. AID 1416. inhibition, % at 5.6 µM. 220,000 tested, 0.17% active. CHO PERK-DD fusion, SEAP luminescence translation reporter;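 active means inhibition above the mean inhibition of all tested compounds plus 3 SD, set separately per screening campaign, cut at about 2.9% in these data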;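 further: PERK kinase domain activated by AP20187 dimerizer at 100 nM; 0% = DMSO with dimerizer and 100% = rapamycin at 8.4 µM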
Starred values were filed as active, the others as inactive; ? = inconclusive; · = no result shown; + = active, no number. Shown are actives, neighbours in structure and some others; about 1.6% of the full set was active somewhere. Unless noted, how the calls were made is not given here.

SMILES	MLLE-PAM2 inh	eIF4E-4G inh	PABP FP inh	eIF4H inh	PERK inh
O=C1/C(=C/c2ccco2)SC(=S)N1c1cccnc1	-1	55*	84*	92*	1
Nc1nc(N)c(N=Nc2ccccc2)c(=O)[nH]1	-13	·	·	·	·
C=CCNC(=S)N/N=C(\C)c1cccc(OC)c1	40*	1	-4	-7	1
COc1ccc(NC(=O)c2ccc(-n3cncn3)c([N+](=O)[O-])c2)cc1	9	-2	92*	10	0
CCC1=C/C(=C/N(C)c2ccccc2)C(=O)S1	31	-18	80*	53*	1
CC1(C)C2CCC1(CS(=O)(=O)NC(CC(=O)O)c1cccc(Br)c1)C(=O)C2 (stereo not drawn)	-11	·	0	-11	·
COc1ccc(/C=C(/CC(=O)NCc2ccc(Cl)cc2)c2nc3ccccc3s2)cc1	-9	-1	72	+	0
COc1ccc(-c2onc3ccc(Cl)cc23)cc1	24	8	68*	51*	1
COc1ccc(-c2cc(NC(C)=O)c3ncc(-c4ccc(F)cc4)n3c2)cc1OC	-14	·	·	·	·
N=C1/C(=C\c2ccc(-c3ccc(C(=O)O)cc3)o2)C(=O)N=C2SC=C(c3ccccc3)N12	-109	65*	46	70*	1
COc1ccccc1CC(=O)N1CCN(S(=O)(=O)c2ccccc2)CC1	15	·	0	-2	·
CCOc1cc(/C=C2/C(=O)ON=C2C)ccc1OCc1ccc(F)cc1	-51	1	0	-4	0
Cc1cc(C)n(CC(=O)NNC(=O)c2ccc(OC(F)(F)F)cc2)n1	-5	·	·	·	·
Cn1cc(NC(=O)Nc2ccc(C(F)(F)F)cc2)c(C(F)(F)F)n1	11	1	6	5	3.9*
N#CC1=C2N=C(N)c3c(sc4c3CCCCC4)N2C2=C(C(=O)CCC2)C1c1ccccc1 (stereo not drawn)	-11	-50	30	50	-1
CC(=O)C1=C(C)NC(SCC(=O)c2ccc(F)cc2)=C(C#N)C1c1ccco1 (stereo not drawn)	-37	4	37	27	-1
OC[C@@H]1CN(CCN2CCOCC2)C[C@H](n2cnc3c(NC4CCC4)ncnc32)O1	6	·	·	·	·
Cc1cccc(NC(=O)CC2Nc3cccc4cccc(c34)NC2=O)c1 (stereo not drawn)	17	-1	88*	113*	0
C=CCn1c(O)c(N=NC(=S)Nc2cccc(C)c2)c2ccccc21	42*	4	4	5	-2
Cc1cc(S(=O)(=O)Nc2ccc3cn[nH]c3c2)c(C)cc1Cl	-3	·	15	-7	·
COc1cc2c(cc1OC)CN(C(=O)CCN1C(=O)C3CCCCC3C1=O)CC2 (stereo not drawn)	5	1	75*	6.2*	1
O=C(O)CN1C(=O)/C(=C\c2cc(Br)ccc2OCc2ccc([N+](=O)[O-])cc2)SC1=S	16	·	38*	68*	·
O=S(=O)(O)c1ccc(O)c2cc(Nc3ccccc3)ccc12	45*	·	·	·	·
O=C(NN1C(=O)C2CC=C(Cl)CC2C1=O)c1ccncc1 (stereo not drawn)	2	6	9.7*	?	2
COc1ccc(-c2ccnc3nc(-n4cccc4)nn23)cc1	-10	-3	0	-9	0
SMILES	MLLE-PAM2 inh	eIF4E-4G inh	PABP FP inh	eIF4H inh	PERK inh
CC1CCC(NC(=O)Cn2cc3c(n2)CCCC3)CC1 (stereo not drawn)	15	-1	3	-6	2
CN(Cc1ccccc1)C(=O)C1CCN(S(=O)(=O)c2ccc3nc4c(c(C(=O)O)c3c2)CCCC4)CC1	-6	·	35	66*	·
CCN(CC)CCSC(=O)C(c1ccccc1)c1ccccc1	47*	·	·	·	·
COc1ccc(CN(C)C(=O)c2ccc(NS(=O)(=O)c3ccc4[nH]c(=O)[nH]c4c3)cc2)c(OC)c1OC	0	·	·	·	·
O=C(CSc1nccn(-c2ccc(Br)cc2)c1=O)NC1CCCC1	45*	·	·	·	·
C#CCN(C[C@H]1[C@H](OC(=O)NCc2ccco2)[C@H](OC(=O)NCc2ccco2)C[C@@H](C(=O)OC)[C@H]1C(=O)OC)S(=O)(=O)c1ccc(C)cc1	-3	·	·	·	·
CSc1nsc(/C=C/Nc2ccc(F)cc2)c1C#N	-30	1	2.7*	77*	1

Assay outcomes as filed in PubChem BioAssay.
